We go through eight compounds from PubChem BioAssay (NCI).

About 83,000 compounds went through this panel and 20% of them were active in at least one assay; those are over-represented in the sample as a whole.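 Percent growth is the endpoint: 0 to 100 indicates growth inhibition (40 means 60% inhibition), 0 means no net growth, and negative values indicate cell death.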 Values without a mark were called inactive. The source made the active and inactive calls. How the source made its calls: active means growth percent below 10; inactive means the rest.

Among the test systems are DU-145 prostate; K-562 leukemia; MALME-3M melanoma; MDA-MB-231 breast; RXF 393 renal; SF-268 CNS; SF-295 CNS; SF-539 CNS; UACC-257 melanoma; M14 melanoma; HCT-15 colon; HT29 colon; SNB-75 CNS; SNB-19 CNS; U251 CNS; PC-3 prostate; SK-MEL-5 melanoma; UACC-62 melanoma; LOX IMVI melanoma; SK-MEL-28 melanoma.
What all share (assay): NCI-60 one-dose screen, 48 h (100 = growth as untreated, 0 = no growth, -100 = all killed)
Conditions in all cases: 10 µM unless noted

For `Cc1ccc2c(Cn3cc(CSc4nc5ccccc5o4)nn3)cc(=O)oc2c1`, the growth in the assay with DU-145 prostate is 111%; with K-562 leukemia, 98.4%; in the assay with MALME-3M melanoma, 104%; with MDA-MB-231 breast it was 106%; with RXF 393 renal it was 98.6%; in the assay with SF-268 CNS, 103%. In addition, the growth with SF-295 CNS is 110%; in the assay on SF-539 CNS, 101%; in the assay on UACC-257 melanoma, 104%; in the assay on M14 melanoma it was 114%; in the assay with HCT-15 colon, 107%; in the assay with HT29 colon it was 108%. Moreover, the growth in the assay with SNB-75 CNS was 105%; with SNB-19 CNS it was 105%; in the assay on U251 CNS, 113%; with PC-3 prostate, 104%; in the assay on SK-MEL-5 melanoma it was 98.8%; in the assay on UACC-62 melanoma, 104%. Moreover, the growth in the assay on LOX IMVI melanoma is 96.9%; in the assay on SK-MEL-28 melanoma, 110%.

Consider `O=C(/C=C/c1cccc(Cl)c1)c1cccc(OCCCOc2cccc(C(=O)/C=C/c3cccc(Cl)c3)c2)c1`, for which the growth in the assay on DU-145 prostate was 108%; in the assay on K-562 leukemia, 86.9%; in the assay with MALME-3M melanoma it was 116%; in the assay with MDA-MB-231 breast it was 94.9%; in the assay on RXF 393 renal, 104%; with SF-268 CNS it was 98.8%. Further, the growth in the assay on SF-295 CNS is 95.1%; in the assay on SF-539 CNS it was 106%; in the assay with UACC-257 melanoma it was 102%; in the assay with M14 melanoma, 89.9%; in the assay on HCT-15 colon it was 98.1%; with HT29 colon, 96.6%. In addition, the growth was 81.7% in the assay on SNB-75 CNS; 101% with SNB-19 CNS; 75.5% in the assay on U251 CNS; 100% with PC-3 prostate; 100% in the assay with SK-MEL-5 melanoma; 80.6% in the assay on UACC-62 melanoma. In addition, the growth with LOX IMVI melanoma is 63.5%; with SK-MEL-28 melanoma, 108%.

In the case of `CCCOC(=O)Nc1nc2ccc(SCC(C)C)cc2s1`, the growth was 57.8% with DU-145 prostate; 20.8% in the assay with K-562 leukemia; 38.7% in the assay on MALME-3M melanoma; 62.7% in the assay with MDA-MB-231 breast; 28.2% in the assay with RXF 393 renal; 52.7% in the assay on SF-268 CNS. Further, the growth in the assay on SF-295 CNS was 32.4%; with SF-539 CNS it was 26.9%; with UACC-257 melanoma, 58.7%; in the assay on M14 melanoma, 34%; in the assay with HCT-15 colon, 26.6%; in the assay with HT29 colon, 15.9%. Moreover, the growth in the assay with SNB-75 CNS is 28.6%; with SNB-19 CNS, 53.9%; with U251 CNS, 49.2%; in the assay with PC-3 prostate, 45.9%; in the assay on SK-MEL-5 melanoma, 27.6%; in the assay with UACC-62 melanoma, 18.9%. Further, the growth in the assay with LOX IMVI melanoma is 40.8%; in the assay on SK-MEL-28 melanoma, 64.9%.

With `O=C(Cn1cc(CSc2nc3ccccc3o2)nn1)Nc1ccc(F)cc1F`, the growth in the assay with DU-145 prostate is 124%; in the assay with K-562 leukemia it was 107%; in the assay with MALME-3M melanoma, 106%; in the assay with MDA-MB-231 breast, 112%; in the assay with RXF 393 renal it was 103%; in the assay on SF-268 CNS, 115%. The growth with SF-295 CNS is 106%; with SF-539 CNS it was 106%; in the assay on UACC-257 melanoma, 103%; in the assay on M14 melanoma, 108%; with HCT-15 colon, 107%; in the assay on HT29 colon, 128%. The growth is 103% in the assay on SNB-75 CNS; 101% in the assay with SNB-19 CNS; 120% with U251 CNS; 101% with PC-3 prostate; 98.4% in the assay on SK-MEL-5 melanoma; 111% with UACC-62 melanoma. Besides, the growth is 108% in the assay on LOX IMVI melanoma and 114% in the assay with SK-MEL-28 melanoma.

`Nc1c(C(=O)Nc2ccccc2F)sc2nc3c(cc12)CCCC3`: the growth with DU-145 prostate was 26.8%; in the assay with K-562 leukemia, 14.1%; with MALME-3M melanoma, 62.9%; in the assay with MDA-MB-231 breast it was 45.1%; in the assay on RXF 393 renal, 39.2%; with SF-268 CNS it was 50.4%. Also, the growth was 21.9% in the assay with SF-295 CNS; 6.85% (active) in the assay on SF-539 CNS; 61.6% in the assay on UACC-257 melanoma; 33.5% in the assay with M14 melanoma; 28.7% with HCT-15 colon; 11.3% with HT29 colon. In addition, the growth was 37.5% in the assay with SNB-75 CNS; 33.7% with SNB-19 CNS; 26.7% in the assay with U251 CNS; 27.7% with PC-3 prostate; 15.5% in the assay on SK-MEL-5 melanoma; 26.7% in the assay on UACC-62 melanoma. Further, the growth was 40.5% in the assay on LOX IMVI melanoma and 73.7% with SK-MEL-28 melanoma.

Take `O=C(O)c1ccc(-n2cc(/C=N/Nc3ccccc3)c(-c3ccc(F)cc3F)n2)cc1`: the growth in the assay on DU-145 prostate was 49.2%; in the assay with K-562 leukemia, 18.6%; with MALME-3M melanoma, 70.4%; in the assay with MDA-MB-231 breast, 41%; in the assay with RXF 393 renal, 92.9%; with SF-268 CNS, 45.8%. For the same compound, the growth was 77.2% in the assay with SF-295 CNS; 75.3% with SF-539 CNS; 114% in the assay with UACC-257 melanoma; 41.8% in the assay on M14 melanoma; 51.4% in the assay with HCT-15 colon; 90.5% in the assay on HT29 colon. Moreover, the growth was 78.2% in the assay with SNB-75 CNS; 84.3% in the assay on SNB-19 CNS; 85.9% with U251 CNS; 51.9% in the assay on PC-3 prostate; 58% in the assay on SK-MEL-5 melanoma; -14.3% (active) with UACC-62 melanoma. For the same compound, the growth with LOX IMVI melanoma was 18.5%; with SK-MEL-28 melanoma, 74.1%.

For `CN(C)CCNC(=O)c1cc2c3cc(Cl)ccc3[nH]c2c2ncccc12`, the growth with DU-145 prostate is 7.58% (active); in the assay on K-562 leukemia, -25.1% (active); with MALME-3M melanoma, -29.9% (active); in the assay with MDA-MB-231 breast it was 30.3%; with RXF 393 renal it was 15.5%; in the assay on SF-268 CNS, 13.5%. The growth was 22.1% with SF-295 CNS; 5.06% (active) in the assay on SF-539 CNS; 18.4% in the assay with UACC-257 melanoma; -81% (active) with M14 melanoma; 14.2% with HCT-15 colon; 0.808% (active) in the assay on HT29 colon. The growth in the assay with SNB-75 CNS is 44.7%; with SNB-19 CNS, 40%; with U251 CNS it was 11.5%; with PC-3 prostate, 22.4%; in the assay with SK-MEL-5 melanoma it was -38.8% (active); with UACC-62 melanoma, -86.5% (active). Also, the growth with LOX IMVI melanoma was -77.5% (active); in the assay with SK-MEL-28 melanoma, -59.3% (active).

With `Clc1ccc2c(NC3CCC(N4CCOCC4)CC3)ccnc2c1` (stereo not given), the growth in the assay with DU-145 prostate was 90.9%; with K-562 leukemia, 48.6%; with MALME-3M melanoma, 89.3%; in the assay on MDA-MB-231 breast it was 81.7%; in the assay on RXF 393 renal it was 90.3%; with SF-268 CNS, 108%. Further, the growth was 47.1% in the assay with SF-295 CNS; 91.4% in the assay on SF-539 CNS; 56.6% in the assay with UACC-257 melanoma; 84% in the assay with M14 melanoma; 93.5% in the assay with HCT-15 colon; 84.7% with HT29 colon. Further, the growth with SNB-75 CNS is 82.7%; in the assay on SNB-19 CNS it was 79.3%; with U251 CNS it was 81.1%; in the assay on PC-3 prostate, 62.3%; in the assay with SK-MEL-5 melanoma, 53.4%; with UACC-62 melanoma it was 77.4%. The growth in the assay with LOX IMVI melanoma is 68.6%; in the assay on SK-MEL-28 melanoma, 97.3%.
